Laboratory results published in PubChem BioAssay AID1159580 (chemical genetic matrix, 2015).
Screen size: about 5,500 compounds; about 2,000 (36%) were called active. Inconclusive results (about 18%) are left out. The list shows a part of the results. Unmarked numbers belong to inactive results. Cut-off read from the data, not from the text of the source: active = normalized growth mostly below about 0.91 (no sharp cut-off); inconclusive = no clear call, values can overlap the other calls; inactive = mostly above about 0.92.

Test: chemical genetic growth profiling, strain panel (AID 1159580);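 note: tested at 20 µM; growth read once vehicle control cultures reached saturation at 30 °C; 1 = growth at the plate median or of vehicle wells; lower values mean less growth of the strain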
Conditions: growth OD
[1] = S. cerevisiae deletion strains, locus YAL013W, strain DEP1, active compounds read low
[2] = S. cerevisiae deletion strains, locus YBR229C, strain ROT2, active compounds read low
[3] = S. cerevisiae deletion strains, locus YDL101C, strain DUN1, active compounds read low
[4] = S. cerevisiae deletion strains, locus YDL134C, strain PPH21, active compounds read low
[5] = S. cerevisiae deletion strains, locus YDR150W, strain NUM1, active compounds read low
[6] = S. cerevisiae deletion strains, locus YEL061C, strain CIN8, active compounds read low
[7] = S. cerevisiae deletion strains, locus YGR078C, strain PAC10, active compounds read low
[8] = S. cerevisiae deletion strains, locus YGR229C, strain SMI1, active compounds read low
[9] = S. cerevisiae deletion strains, locus YHR030C, strain SLT2, active compounds read low
[10] = S. cerevisiae deletion strains, locus YJR043C, strain POL32, active compounds read low
[11] = S. cerevisiae deletion strains, locus YJR075W, strain HOC1, active compounds read low
[12] = S. cerevisiae deletion strains, locus YKL190W, strain CNB1, active compounds read low
[13] = S. cerevisiae deletion strains, locus YLR039C, strain RIC1, active compounds read low
[14] = S. cerevisiae deletion strains, locus YLR262C, strain YPT6, active compounds read low
[15] = S. cerevisiae deletion strains, locus YMR263W, strain SAP30, active compounds read low
[16] = S. cerevisiae deletion strains, locus YMR307W, strain GAS1, active compounds read low
[17] = S. cerevisiae deletion strains, locus YNL153C, strain GIM3, active compounds read low
[18] = S. cerevisiae deletion strains, locus YNL322C, strain KRE1, active compounds read low
[19] = S. cerevisiae deletion strains, locus YOL006C, strain TOP1, active compounds read low
[20] = S. cerevisiae deletion strains, locus YPL055C, strain LGE1, active compounds read low
[21] = S. cerevisiae deletion strains, locus YPL241C, strain CIN2, active compounds read low

CCCCCCc1cc2c(C)cc(=O)oc2cc1O
normalized growth [1]: 0.979 | normalized growth [2]: 0.895 (active) | normalized growth (S. cerevisiae deletion strains, locus YCL061C, strain MRC1, active compounds read low): 0.968 | normalized growth [3]: 1.02 | normalized growth [4]: 0.976 | normalized growth [5]: 0.996 | normalized growth [6]: 0.966 | normalized growth [7]: 0.996 | normalized growth [8]: 0.976 | normalized growth [9]: 0.922 | normalized growth (S. cerevisiae deletion strains, locus YHR087W, strain rtc3, active compounds read low): 0.725 (active) | normalized growth (S. cerevisiae deletion strains, locus YJL187C, strain SWE1, active compounds read low): 0.938 | normalized growth [10]: 1.03 | normalized growth [11]: 0.888 (active) | normalized growth [12]: 0.959 | normalized growth [13]: 0.721 (active) | normalized growth (S. cerevisiae deletion strains, locus YLR058C, strain SHM2 (second series), active compounds read low): 0.981 | normalized growth (S. cerevisiae deletion strains, locus YLR085C, strain ARP6, active compounds read low): 0.864 | normalized growth [14]: 0.782 (active) | normalized growth (S. cerevisiae deletion strains, locus YML094W, strain GIM5, active compounds read low): 0.918 | normalized growth (S. cerevisiae deletion strains, locus YMR219W, strain ESC1, active compounds read low): 0.973 | normalized growth [15]: 0.976 | normalized growth [16]: 0.803 | normalized growth [17]: 0.965 | normalized growth (S. cerevisiae deletion strains, locus YNL298W, strain CLA4 (second series), active compounds read low): 0.942 | normalized growth [18]: 0.989 | normalized growth (S. cerevisiae deletion strains, locus YNR030W, strain Alg12, active compounds read low): 0.927 | normalized growth [19]: 0.863 | normalized growth [20]: 0.896 | normalized growth [21]: 0.932 | normalized growth (S. cerevisiae deletion strains, locus YPR135W, strain CTF4, active compounds read low): 0.792

CC(C)CC(NC(=O)OCC1c2ccccc2-c2ccccc21)C(=O)O (configuration not stated)
normalized growth [1]: 1.01 | normalized growth (S. cerevisiae deletion strains, locus YBR021W, strain FUR4, active compounds read low): 0.994 | normalized growth [2]: 0.997 | normalized growth (S. cerevisiae deletion strains, locus YCL029C, strain bik1, active compounds read low): 1.03 | normalized growth (S. cerevisiae deletion strains, locus YDL035C, strain GPR1, active compounds read low): 0.998 | normalized growth (S. cerevisiae deletion strains, locus YDL074C, strain BRE1, active compounds read low): 1 | normalized growth [3]: 1.02 | normalized growth [4]: 0.986 | normalized growth (S. cerevisiae deletion strains, locus YDL185W, strain tfp1, active compounds read low): 0.998 | normalized growth (S. cerevisiae deletion strains, locus YDL192W, strain arf1, active compounds read low): 1.01 | normalized growth (S. cerevisiae deletion strains, locus YDR101C, strain arx1, active compounds read low): 1.01 | normalized growth [5]: 0.995 | normalized growth (S. cerevisiae deletion strains, locus YDR162C, strain NBP2, active compounds read low): 1.01 | normalized growth (S. cerevisiae deletion strains, locus YDR318W, strain mcm21, active compounds read low): 1.02 | normalized growth (S. cerevisiae deletion strains, locus YDR388W, active compounds read low): 1.01 | normalized growth (S. cerevisiae deletion strains, locus YDR502C, strain sam2, active compounds read low): 1.02 | normalized growth [6]: 0.997 | normalized growth (S. cerevisiae deletion strains, locus YER110C, active compounds read low): 1.02 | normalized growth (S. cerevisiae deletion strains, locus YER155C, strain BEM2, active compounds read low): 1 | normalized growth (S. cerevisiae deletion strains, locus YER167W, strain BCK2, active compounds read low): 0.995 | normalized growth (S. cerevisiae deletion strains, locus YGL078C, strain dbp3, active compounds read low): 1 | normalized growth (S. cerevisiae deletion strains, locus YGL086W, strain mad1, active compounds read low): 0.981 | normalized growth (S. cerevisiae deletion strains, locus YGL248W, strain PDE1, active compounds read low): 1 | normalized growth [7]: 1.02 | normalized growth (S. cerevisiae deletion strains, locus YGR135W, strain pre9, active compounds read low): 1.02 | normalized growth [8]: 0.982 | normalized growth (S. cerevisiae deletion strains, locus YGR252W, strain gcn5, active compounds read low): 0.916 | normalized growth [9]: 1.01 | normalized growth (S. cerevisiae deletion strains, locus YHR079C, strain IRE1 (second series), active compounds read low): 1.01 | normalized growth (S. cerevisiae deletion strains, locus YHR094C, strain hxt1, active compounds read low): 0.997 | normalized growth (S. cerevisiae deletion strains, locus YHR129C, strain ARP1, active compounds read low): 1.01 | normalized growth (S. cerevisiae deletion strains, locus YHR200W, strain rpn10, active compounds read low): 1.01 | normalized growth (S. cerevisiae deletion strains, locus YIL066C, strain RNR3, active compounds read low): 1.02 | normalized growth (S. cerevisiae deletion strains, locus YIL073C, strain SPO22, active compounds read low): 1.03 | normalized growth (S. cerevisiae deletion strains, locus YIL125W, strain kgd1, active compounds read low): 0.992 | normalized growth (S. cerevisiae deletion strains, locus YIR030C, strain dcg1, active compounds read low): 1 | normalized growth (S. cerevisiae deletion strains, locus YJL095W, strain BCK1, active compounds read low): 1.07 | normalized growth (S. cerevisiae deletion strains, locus YJL134W, strain LCB3, active compounds read low): 1 | normalized growth (S. cerevisiae deletion strains, locus YJL168C, strain set2, active compounds read low): 1.01 | normalized growth (S. cerevisiae deletion strains, locus YJL187C, strain SWE1 (second series), active compounds read low): 1.02 | normalized growth [10]: 1.02 | normalized growth [11]: 0.997 | normalized growth (S. cerevisiae deletion strains, locus YKL009W, strain mrt4, active compounds read low): 0.969 | normalized growth (S. cerevisiae deletion strains, locus YKL068W, active compounds read low): 0.997 | normalized growth (S. cerevisiae deletion strains, locus YKL085W, strain MDH1 (second series), active compounds read low): 1 | normalized growth (S. cerevisiae deletion strains, locus YKL085W, strain MDH1, active compounds read low): 1 | normalized growth [12]: 0.985 | normalized growth (S. cerevisiae deletion strains, locus YKR001C, strain vps1, active compounds read low): 1.06 | normalized growth [13]: 1.05 | normalized growth (S. cerevisiae deletion strains, locus YLR058C, strain SHM2, active compounds read low): 0.997 | normalized growth (S. cerevisiae deletion strains, locus YLR102C, strain apc9, active compounds read low): 1.01 | normalized growth [14]: 1.11 | normalized growth (S. cerevisiae deletion strains, locus YLR268W, strain sec22, active compounds read low): 1.06 | normalized growth (S. cerevisiae deletion strains, locus YLR330W, strain CHS5, active compounds read low): 0.984 | normalized growth (S. cerevisiae deletion strains, locus YLR342W, strain FKS1 (second series), active compounds read low): 0.985 | normalized growth (S. cerevisiae deletion strains, locus YLR371W, strain rom2, active compounds read low): 1.01 | normalized growth (S. cerevisiae deletion strains, locus YLR418C, strain cdc73, active compounds read low): 1 | normalized growth (S. cerevisiae deletion strains, locus YML016C, strain PPZ1, active compounds read low): 0.995 | normalized growth (S. cerevisiae deletion strains, locus YML032C, strain rad52, active compounds read low): 1.01 | normalized growth (S. cerevisiae deletion strains, locus YML124C, strain tub3, active compounds read low): 1 | normalized growth (S. cerevisiae deletion strains, locus YMR078C, strain ctf18, active compounds read low): 1.01 | normalized growth (S. cerevisiae deletion strains, locus YMR223W, strain ubp8, active compounds read low): 0.982 | normalized growth [15]: 1.01 | normalized growth [16]: 0.985 | normalized growth (S. cerevisiae deletion strains, locus YNL067W, strain RPL9B, active compounds read low): 1.03 | normalized growth (S. cerevisiae deletion strains, locus YNL128W, strain TEP1, active compounds read low): 1.02 | normalized growth [17]: 1.02 | normalized growth (S. cerevisiae deletion strains, locus YNL233W, strain BNI4, active compounds read low): 1.01 | normalized growth (S. cerevisiae deletion strains, locus YNL250W, strain rad50, active compounds read low): 0.996 | normalized growth (S. cerevisiae deletion strains, locus YNL271C, strain bni1, active compounds read low): 1 | normalized growth (S. cerevisiae deletion strains, locus YNL298W, strain CLA4, active compounds read low): 0.994 | normalized growth (S. cerevisiae deletion strains, locus YNL307C, strain MCK1, active compounds read low): 1.02 | normalized growth [18]: 1 | normalized growth (S. cerevisiae deletion strains, locus YNR052C, strain pop2, active compounds read low): 1.01 | normalized growth [19]: 1.1 | normalized growth (S. cerevisiae deletion strains, locus YOL012C, strain htz1): 1.27 | normalized growth (S. cerevisiae deletion strains, locus YOL147C, strain pex11, active compounds read low): 1.01 | normalized growth (S. cerevisiae deletion strains, locus YOR061W, strain CKA2, active compounds read low): 0.991 | normalized growth (S. cerevisiae deletion strains, locus YOR069W, strain VPS5, active compounds read low): 1 | normalized growth (S. cerevisiae deletion strains, locus YOR136W, strain idh2, active compounds read low): 0.99 | normalized growth (S. cerevisiae deletion strains, locus YOR144C, strain elg1, active compounds read low): 1 | normalized growth (S. cerevisiae deletion strains, locus YOR184W, strain ser1, active compounds read low): 1.05 | normalized growth (S. cerevisiae deletion strains, locus YOR316C, strain cot1, active compounds read low): 1.01 | normalized growth [20]: 0.963 | normalized growth [21]: 0.993 | normalized growth (S. cerevisiae deletion strains, locus YPR119W, strain clb2, active compounds read low): 1 | normalized growth (S. cerevisiae deletion strains, locus YPR141C, strain kar3, active compounds read low): 0.999 | normalized growth (S. cerevisiae deletion strains, locus YPR163C, strain tif3, active compounds read low): 1.02 | normalized growth (S. cerevisiae deletion strains, locus YPR167C, strain met16, active compounds read low): 1.01 | normalized growth (S. cerevisiae deletion strains, strain wtn01, active compounds read low): 1.04 | normalized growth (S. cerevisiae strains, strain wild type, active compounds read low): 1
